Assay outcomes deposited in PubChem by Broad Institute.
This is a sample that favours compounds with a hit; in the whole collection about 3.3% have one here.
ERAP1 HTS inh: inhibitors of human ERAP1 aminopeptidase | recombinant ERAP1, Leu-AMC fluorescence, 60 min | inhibition, % at 10.7 µM | 340,000 compounds, 0.15% hits | AID 652197;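 active means mean replicate inhibition of at least 30%, or all replicates individually reaching that 30% level; inactive means mean below 30% and not every replicate reaching it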
Casp6 inh: inhibitors of human caspase-6; P55212; purified caspase-6, Z-VEID-R110 cleavage fluorescence; inhibition, % at 12.5 µM; 350,000 compounds, 0.53% hits; AID 686996;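 active means mean inhibition across replicates at least about 35%, with every replicate also reaching that limit, limit read from the data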
Target sequence (P55212 24-179 limits assumed): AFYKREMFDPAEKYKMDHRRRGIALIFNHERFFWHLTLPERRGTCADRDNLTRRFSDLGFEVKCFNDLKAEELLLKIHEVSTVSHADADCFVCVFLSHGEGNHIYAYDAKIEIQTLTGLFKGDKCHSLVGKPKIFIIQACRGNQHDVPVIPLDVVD
Target sequence (P55212 194-293 limits assumed): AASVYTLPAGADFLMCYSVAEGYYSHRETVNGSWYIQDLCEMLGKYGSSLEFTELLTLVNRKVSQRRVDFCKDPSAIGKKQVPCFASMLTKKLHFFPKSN
FGF22 binding: shifts melting point of recombinant human FGF22 | recombinant FGF22 thermal shift, SYPRO orange fluorescence; percent of sucrose octasulfate shift, DMSO zero | activity (Tm shift, normalised), % at 9.99 µM | 340,000 compounds, 1.5% hits | AID 651658;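 active means mean Tm shift, scaled 0 neutral to 100 positive control, at about 1.3% or above, every replicate too, limit read from the data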
Target sequence (Q9HCT0 whole entry, looked up): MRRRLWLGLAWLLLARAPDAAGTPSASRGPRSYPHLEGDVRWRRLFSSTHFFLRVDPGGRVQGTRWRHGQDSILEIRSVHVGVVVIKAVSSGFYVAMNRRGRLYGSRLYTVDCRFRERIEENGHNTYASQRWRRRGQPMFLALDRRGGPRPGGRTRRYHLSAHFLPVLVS
GSIS activator: primary screen for activators of insulin secretion dependent on glucose, INS-1E cells, GLuc reporter luminescence; INS-1E GLuc reporter insulin secretion, 2-3 h; activation, % at 16.6 µM; 370,000 compounds, 0.61% hits;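 active means lowest replicate activation of at least 40%, so every replicate reaches that level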
SIRT5 inh: blocks human SIRT5 desuccinylation of peptide; inhibition, % at 15 µM; Purified SirT5, succinyl-peptide AMC, trypsin-coupled fluorescence; Q9NXA8; 330,000 compounds, 1.1% hits; in the data active means inhibition above about 15%
Large screens that a line does not name were inactive; ! = not confirmed by another sample.

O=C(NC1CC1)c1c(O)c2ccccc2[nH]c1=O	Casp6 inh 45
Cc1cc2cc(CNC(=O)Cc3ccc([N+](=O)[O-])cc3)ccc2n1C	FGF22 binding 44
O=C(CSc1cccc[n+]1[O-])CSc1cccc[n+]1[O-]	FGF22 binding 43.1
COc1ccccc1-c1ccc2c(c1)O[C@H](CN(C)S(=O)(=O)c1ccccc1)[C@@H](C)CN([C@@H](C)CO)S2(=O)=O	SIRT5 inh 20
CCC(=O)N(C)C[C@@H]1Oc2ncc(-c3ccc(C(=O)N(C)C)cc3)cc2C(=O)N([C@H](C)CO)C[C@H]1C	none
C[C@@H]1CN([C@H](C)CO)C(=O)Cc2cc(NS(=O)(=O)c3ccc(F)cc3)ccc2O[C@@H]1CN(C)Cc1ccc(C(F)(F)F)cc1	SIRT5 inh 23
CS(=O)(=O)N1CCN(c2ccccc2[N+](=O)[O-])CC1	FGF22 binding 43
O=C(C[C@@H]1CC[C@H]2[C@@H](COC[C@H](O)CN2S(=O)(=O)c2cccc(F)c2)O1)NCCCN1CCOCC1	none
O=C(O)c1ccc(Cn2cnc3sc4c(c3c2=O)CCCC4)cc1	FGF22 binding 43.2
CC(C)CC#Cc1ccc2c(c1)O[C@@H](CN(C)Cc1ccc3c(c1)OCO3)[C@@H](C)CN([C@H](C)CO)S2(=O)=O	none (no result: FGF22 binding, SIRT5 inh)
CC1CCCCC1NS(=O)(=O)c1ccc(S(=O)(=O)N2CCN(CCC#N)CC2)cc1 (configuration not stated)	Casp6 inh 45 (no result: SIRT5 inh)
CN1CCN(CCCNC(=O)c2ccc(/C=C3/Sc4ccccc4N(Cc4cccc(Cl)c4)C3=O)cc2)CC1	GSIS activator 129
Cn1c(=O)[nH]c(=O)c2c1nc(N1CCNCC1)n2Cc1ccccc1	none
CCOC(=O)COc1ccc(Br)cc1/C=C\c1[nH]c(=O)[nH]c(=O)c1[N+](=O)[O-]	Casp6 inh 56.4 (no result: GSIS activator)
Cc1cc(C)c(C(=O)C(C)OC(=O)Cc2n[nH]c(=O)c3ccccc23)cc1C (configuration not stated)	SIRT5 inh 15
O=c1cnnc(N/N=C/C2CC=CCC2)[nH]1 (configuration not stated)	FGF22 binding 44
COc1ccc2c3c([nH]c2c1)[C@H](CO)N(Cc1nccs1)CC31CN(Cc2nccs2)C1	none
COc1ccc(NC(=O)Nc2cnccn2)cc1	none
CCCCC(CC)C(=O)Nc1cccc(SC)c1 (configuration not stated)	none (no result: FGF22 binding)
COc1cccc(C(=O)Oc2ccc(N3C(=O)CCC3=O)c(C)c2)c1	SIRT5 inh 16
CS(=O)(=O)Nc1nnc(SCC(=O)Nc2cccc([N+](=O)[O-])c2)s1	FGF22 binding 43.4
COc1cc(C(=O)N/C(=C\c2cn(C)c3ccccc23)C(=O)NCCCO)cc(OC)c1OC	none
CN1CCN(CCCNC(=O)c2ccc(/C=C3\Oc4ccccc4N(Cc4ccccc4F)C3=O)cc2)CC1	GSIS activator 93
C[C@H](CO)N1C[C@H](C)[C@@H](CN(C)C(=O)Nc2ccc3c(c2)OCO3)OCCCC[C@H](C)Oc2ccc(NS(=O)(=O)c3ccc(F)cc3)cc2C1=O	none (no result: ERAP1 HTS inh, Casp6 inh, SIRT5 inh)
O=C(CCN1CCCCC1)NCC[C@@H]1CC[C@@H](NC(=O)Cc2cccnc2)[C@H](CO)O1	none
CCOC(=O)C1(Cc2ccccc2)CCN(Cc2cccc3nccnc23)CC1	FGF22 binding 43.8
Cc1ccc(CSc2nc3ccccc3c(=O)[nH]2)cc1	none
COc1cccc(-n2c([S-])c(C(=O)Nc3ccc(S(=O)(=O)N4CCOCC4)cc3)[n+]3cc(C(N)=O)ccc23)c1	GSIS activator 45
COc1ccc(S(=O)(=O)Nc2ccc3c(c2)C(=O)N([C@@H](C)CO)C[C@@H](C)[C@@H](CN(C)S(=O)(=O)c2ccc(C)cc2)OCCCC[C@H](C)O3)cc1	none
COc1ccc(S(=O)(=O)N(C)C[C@@H]2Oc3ccc(NC(=O)c4ccncc4)cc3CC(=O)N([C@H](C)CO)C[C@H]2C)cc1	none
N#Cc1sc2nc(C3CC3)cc(-c3ccccc3)c2c1N	GSIS activator 48.7
CC(C)(C)c1ccc(-c2nc(N)nc(N)n2)cc1	none (no result: ERAP1 HTS inh)
COCC(=O)Nc1ccc2c(c1)C(=O)N(C)C[C@@H](OC)[C@H](C)CN(C(C)=O)[C@H](C)CO2	none
C=CCN1C(=O)C(CC(=O)Nc2ccccc2)N(Cc2ccccn2)C1=S (configuration not stated)	FGF22 binding 44
c1ccc(CCN2CCN=C2Nc2ccccc2)cc1	GSIS activator 42
C[C@@H]1CN([C@@H](C)CO)S(=O)(=O)c2ccc(-c3cncnc3)cc2O[C@@H]1CN(C)C(=O)Cc1ccccc1	none
O=C(C[C@@H]1CC[C@@H](NC(=O)Nc2ccccc2)[C@@H](CO)O1)NCc1cccc(F)c1	none
CNC[C@@H]1Oc2c(NC(=O)NC(C)C)cccc2C(=O)N(C)C[C@@H]1C	none (no result: ERAP1 HTS inh, Casp6 inh, FGF22 binding, SIRT5 inh)
COc1ccc2nc(N)sc2c1	none (no result: ERAP1 HTS inh, Casp6 inh, FGF22 binding, SIRT5 inh)
C[C@H](CO)N1C[C@H](C)[C@H](CN(C)C(=O)c2ccccc2F)Oc2ncc(Br)cc2C1=O	SIRT5 inh 26.2!
C[C@@H]1CN([C@H](C)CO)C(=O)c2cc(NS(=O)(=O)c3ccccc3)ccc2O[C@@H](C)CCCCO[C@@H]1CN(C)Cc1ccc(C(F)(F)F)cc1	none (no result: FGF22 binding)
O=C(C[C@@H]1CC[C@@H]2[C@H](COC[C@@H](O)CN2Cc2ccc(Cl)cc2)O1)NCCc1ccccc1	none
CS(=O)(=O)c1ccc2nc(NC(=O)CCN3C(=O)c4ccccc4C3=O)sc2c1	FGF22 binding 43.0
O=C1CC(=O)NC(SCC(=O)Nc2ccccc2[N+](=O)[O-])=N1	Casp6 inh 40.6
Brc1ccc(-c2nc3ccccc3s2)s1	none (no result: ERAP1 HTS inh, Casp6 inh, FGF22 binding, SIRT5 inh)
C[C@@H]1CCCCO[C@@H](CN(C)C(=O)c2ccccc2)[C@H](C)CN([C@H](C)CO)C(=O)c2cc(NS(=O)(=O)c3ccc(F)cc3)ccc2O1	none
O=C(CCNS(=O)(=O)c1ccc(Br)s1)NC1CCCC1	SIRT5 inh 20 (no result: FGF22 binding)
O=C(O)C(O)Cc1c[nH]c2ccccc12 (configuration not stated)	none
CCCC#Cc1ccc2c(c1)[C@H]1[C@H](CCN1S(=O)(=O)c1cn(C)cn1)[C@H](CO)N2	none (no result: FGF22 binding)
